DT40 TDP1 CPT: DT40-hTDP1 cell growth loss with CPT. chicken DT40 Tdp1-/-;hTDP1 cells + 20 nM CPT, ATP luminescence, 48 h. 420,000 compounds, 12% hits. Potency, µM (highest dose often 46.2 µM), for the others: top-dose activity change, negative = growth inhibition, most hits filed as inhibitors; also: % is scaled to controls: 0 for no effect and ±100 for the full control effect; nearly all actives have a fitted effect of over 55% in size
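Chicken DT40 Tdp1-/- cells stably complemented with human TDP1 were seeded at 400 cells/well in medium containing 20 nM camptothecin, exposed to pin-transferred compounds, and grown at 37 °C for at least 48 hr. Viability was read as ATP luminescence.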
TDP1 block: TDP1 (human) enzyme inhibition; AID 485290; Q9NUW8; 350,000 compounds, 0.28% hits; recombinant TDP1, AlphaScreen DNA substrate cleavage; Potency, µM (titrated, usually from 130 µM), inactives show at the top dose activity change, negative = inhibition, usual class: inhibitors; also: % is scaled to controls: 0 for no effect and ±100 for the full control effect; nearly all actives have a fitted effect of over 40% in size
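Tdp1 1 nM final; 15 min RT w/ cpd; substrate 15 nM, 5 min; beads 10 ug/ml, 10 min; AlphaScreen read. Neg ctrl: no enzyme.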
ClpP mod: qHTS Assay for Activators of ClpP; ATP-dependent Clp protease proteolytic subunit (Bacillus subtilis (strain 168)), P80244; purified B. subtilis ClpP, FRET peptide cleavage, 20 min; Potency, µM (series often up to 57.5 µM), without a hit: at the highest dose activity change, negative = active; 340,000 compounds, 1.9% hits; active = well fitted falling curve with a large enough effect; inconclusive = small, poorly fitted or top-dose-only effect; inactive = no such curve, though single readings can be large or run the other way; also: the source files actives as falling curves though it sought activators and does not explain the sign; nearly all actives have a fitted effect of over 65% in size
Target sequence (P80244 whole entry, looked up): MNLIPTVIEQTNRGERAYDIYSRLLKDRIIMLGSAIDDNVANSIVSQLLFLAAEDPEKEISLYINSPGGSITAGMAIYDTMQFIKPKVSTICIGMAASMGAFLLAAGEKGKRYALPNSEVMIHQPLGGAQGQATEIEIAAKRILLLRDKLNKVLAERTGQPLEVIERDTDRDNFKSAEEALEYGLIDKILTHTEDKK
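ClpP 10 microg/mL final, pH 8 Tris/KCl buffer with BSA, glycerol, Tween-20; compound pinned in; FRET-FV substrate; RT 20 min; Ex320/Em430; ΔFRET vs ADEP 5.8 microM, DMSO, no enzyme.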
TDP1 cell noCPT: qHTS for Inhibitors of human tyrosyl-DNA phosphodiesterase 1 (TDP1): qHTS in cells in absence of CPT. DT40 Tdp1-/- hTDP1 cells, no CPT, ATP luminescence, 48 h. 420,000 compounds, 15% hits. Potency, µM (doses to about 46.2 µM), for inactives: at the top dose activity change, negative = growth inhibition, actives largely listed as inhibitors. AID 686978, 2013; also: % is scaled to controls: 0 for no effect and ±100 for the full control effect; nearly all actives have a fitted effect of over 55% in size
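Camptothecin absent (DMSO only). Human TDP1-complemented DT40 knockout cells, 400 cells/well, 37 °C for minimum 48 hr; ATP measured via CellTiter-Glo, 30 min dark incubation, luminescence.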
* hit, by the source's call; [ ] = another dose, or the depositor's remark. An excerpt weighted towards active compounds, which were near 17% of everything screened. Unless noted, calls follow the shape of the dose curve; as a rule, active = well fitted curve in the direction sought with a large enough effect; inconclusive = small, poorly fitted or top-dose-only effect, or another doubt; inactive = no such curve, though single readings can be large; an effect the other way counts as inactive or inconclusive. Potency is read from the fitted curve at half-maximal effect.

How did COCc1ccc(CN2CCCC(C(=O)Nc3ccc(-c4cscn4)cc3)C2)o1 (centres undefined) do in these assays?
DT40 TDP1 CPT: -4.1%; TDP1 block: 1.4%; ClpP mod: -0.1%; TDP1 cell noCPT: -9.0%

What do the screens show for `O=C(NCc1ccccc1)C(=O)Nc1nccs1`?
DT40 TDP1 CPT: 20.6%; TDP1 block: 2.5%; TDP1 cell noCPT: 1.3%

What do the screens show for `COc1ccc(-c2csc(NC(=O)CS(=O)(=O)c3ccc(F)cc3)n2)cc1OC`?
DT40 TDP1 CPT: inconclusive; TDP1 block: -3.5%; ClpP mod: 1.2%; TDP1 cell noCPT: inconclusive

Results for CC(=O)N1CCc2cc(S(=O)(=O)CCC(=O)Nc3ccc(Cl)cc3F)ccc21 ?
DT40 TDP1 CPT: -20.7%; TDP1 block: 1.0%; ClpP mod: 1.5%; TDP1 cell noCPT: -3.1%

Results for COc1cc(C(=O)NN=Cc2ccc(N(C)C)cc2)cc(OC)c1OC ?
DT40 TDP1 CPT: 0.92µM*; ClpP mod: -4.5%; TDP1 cell noCPT: 0.92µM*

Results for Cc1ccc(OCC(=O)c2cc(C)n(-c3cc(C)on3)c2C)c([N+](=O)[O-])n1 ?
DT40 TDP1 CPT: 10.3µM*; TDP1 block: 4.8%; ClpP mod: 2.2%; TDP1 cell noCPT: inconclusive

What do the screens show for `Fc1ccc(Nc2ccnc(-c3ccccc3C(F)(F)F)n2)cc1`?
DT40 TDP1 CPT: 11.6µM*; TDP1 cell noCPT: inconclusive

What do the screens show for `C/C(=N\NC(=O)c1ccc(Br)cc1)C1C(=O)c2ccccc2C1=O`?
DT40 TDP1 CPT: inconclusive; TDP1 block: 8.5%; ClpP mod: 0.5%; TDP1 cell noCPT: -26.7%

How did Cc1ccc(-c2ccc(/C=C3\SC(N4CCOCC4)=NC3=O)o2)cc1 do in these assays?
DT40 TDP1 CPT: 10.3µM*; TDP1 block: 4.6%; TDP1 cell noCPT: 9.2µM*

What do the screens show for `COc1ccc2[nH]c(=O)c(C(c3nnnn3C3CCCCC3)N3CCN(C)CC3)cc2c1` (centres undefined)?
DT40 TDP1 CPT: -6.9%; TDP1 block: 1.0%; ClpP mod: 31.6µM*; TDP1 cell noCPT: 7.7%

What do the screens show for `COc1cccc(N2CCN(c3nc4ccc(C(=O)c5ccccc5)cc4n4c(C)nnc34)CC2)c1`?
DT40 TDP1 CPT: inconclusive; TDP1 block: 11.3%; ClpP mod: 0.4%; TDP1 cell noCPT: 16.4µM*

What do the screens show for `CC(C)(C)n1nnnc1C(c1cccs1)N(Cc1cccnc1)Cc1ccco1` (centres undefined)?
DT40 TDP1 CPT: inconclusive; TDP1 block: 4.1%; ClpP mod: 5.3%; TDP1 cell noCPT: inconclusive

Results for CC(=O)N1CCc2cc(S(=O)(=O)CCC(=O)NCc3ccc(Cl)cc3)ccc21 ?
DT40 TDP1 CPT: inconclusive; TDP1 block: 2.8%; ClpP mod: -2.9%; TDP1 cell noCPT: 20.6µM*

How did COc1cccc(C(=O)N2CCCCC2CCN2CCCCC2)c1 (centres undefined) do in these assays?
DT40 TDP1 CPT: -22.1%; TDP1 block: 4.7%; ClpP mod: 1.2%; TDP1 cell noCPT: -16.4%

Results for CCN(C(=O)COc1ccc(C)nc1[N+](=O)[O-])C1CCS(=O)(=O)C1 (centres undefined) ?
DT40 TDP1 CPT: 6.1%; TDP1 block: -3.4%; ClpP mod: 10µM*; TDP1 cell noCPT: 2.7%

What do the screens show for `COc1cc(Cl)c(C)cc1NC(=O)c1ccc(CN2C(=O)CCn3nc(C)cc32)cc1`?
DT40 TDP1 CPT: -13.7%; TDP1 block: 5.6%; ClpP mod: -6.0%; TDP1 cell noCPT: -20.9%

How did O=C(CNc1ccc2ccccc2c1)N/N=C/c1ccccn1 do in these assays?
DT40 TDP1 CPT: inconclusive; TDP1 block: 10.3%; TDP1 cell noCPT: 18.4µM*

How did Cc1ccc(NC(=O)C2CCCN2S(=O)(=O)c2ccc3nc(-c4ccccc4)[nH]c3c2)cc1F (centres undefined) do in these assays?
DT40 TDP1 CPT: 18.4µM*; TDP1 block: -2.6%; ClpP mod: inconclusive; TDP1 cell noCPT: 10.3µM*

What do the screens show for `CCc1ccccc1NC(=O)CN1CCN(CC(=O)Nc2ccc3c(c2)OC2(CCCCC2)O3)CC1`?
DT40 TDP1 CPT: 18.4µM*; ClpP mod: -2.8%; TDP1 cell noCPT: 4.11µM*

Results for Cc1cccc(C(=O)NNC2=C(C(=O)C(F)(F)F)CCC2)c1O ?
DT40 TDP1 CPT: 6.51µM*; TDP1 block: 7.0%; ClpP mod: 1.3%; TDP1 cell noCPT: 13µM*

How did O=C1C2C(c3cccc(/C=C/c4ccccc4)c3)CC=CC2C(c2ccc(C(F)(F)F)cc2)N1Cc1ccccc1 (centres undefined) do in these assays?
DT40 TDP1 CPT: 14.6µM*; TDP1 block: 3.8%; ClpP mod: inconclusive; TDP1 cell noCPT: inconclusive

Results for COc1ccc(NC(=O)CSc2nccn2Cc2ccco2)cc1 ?
DT40 TDP1 CPT: -12.7%; TDP1 block: 4.1%; ClpP mod: -1.0%; TDP1 cell noCPT: inconclusive

How did Cc1coc2c(C)c3oc(=O)c(CCC(=O)N4CCC(C(=O)NCCCC(=O)O)(c5ccccc5)CC4)c(C)c3cc12 do in these assays?
DT40 TDP1 CPT: -8.2%; TDP1 block: 5.5%; ClpP mod: 3.8%; TDP1 cell noCPT: -2.3%

How did N=C(N)Cc1ccccc1Sc1ccccc1 do in these assays?
DT40 TDP1 CPT: 9.2µM*; TDP1 block: -5.3%; ClpP mod: -2.6%; TDP1 cell noCPT: 8.2µM*

What do the screens show for `CCCOc1ccc(-c2nc(C#N)c(N3CCC(C(N)=O)CC3)o2)cc1`?
DT40 TDP1 CPT: -5.1%; TDP1 block: 8.6%; ClpP mod: 14.1µM*; TDP1 cell noCPT: -3.0%

What do the screens show for `OCC1OC(n2ccc3c(NO)ncnc32)C(O)C1O` (centres undefined)?
DT40 TDP1 CPT: 0.146µM*; ClpP mod: -12.9%; TDP1 cell noCPT: 0.146µM*

How did COC(=O)[C@@]1(Cc2ccc(OC)cc2)[C@H]2c3cc(C(=O)N4CCCC4)n(CCc4ccc(O)c(OC)c4)c3C[C@H]2CN1C(=O)c1ccccc1 do in these assays?
TDP1 block: 14.7%

How did COc1ccc(Nc2nc(N3CCCC3)c3ccccc3n2)cc1 do in these assays?
DT40 TDP1 CPT: 2.59µM*; TDP1 block: 11.4%; ClpP mod: 1.3%; TDP1 cell noCPT: 3.26µM*

Results for CC(C)=CCC/C(C)=C/CO/N=C1/C[C@@H](O)[C@@H](O)[C@@H]2[C@@H]3C(=O)N(Cc4ccccc4)C(=O)[C@H]3CC[C@@H]12 ?
TDP1 block: 4.8%[21 µM]

Results for COc1cccc(N(C(=O)c2cnccn2)C(C(=O)NC2CCCCC2)c2ccc(Cl)cc2)c1 (centres undefined) ?
DT40 TDP1 CPT: -18.0%; TDP1 block: 1.1%; ClpP mod: -6.4%; TDP1 cell noCPT: -21.2%

How did COc1ccc(-n2c(SCC(=O)Nc3nccs3)nnc2-c2ccc(Cl)cc2)cc1 do in these assays?
DT40 TDP1 CPT: -25.3%; ClpP mod: -1.4%; TDP1 cell noCPT: 3.7%

What do the screens show for `COc1cccc(C(=O)NN2C(=S)N(c3ccccc3)C(=O)C2CC(N)=O)c1` (centres undefined)?
DT40 TDP1 CPT: 0.2%; TDP1 block: -5.2%; ClpP mod: -29.2%; TDP1 cell noCPT: -16.7%

How did Cc1ccc(-c2nc(C(=O)NCc3ccccc3Cl)c3n2CCCCC3)cc1 do in these assays?
TDP1 block: 3.9%; ClpP mod: -16.8%

Source: PubChem BioAssay (National Center for Advancing Translational Sciences (NCATS))
